Out of some 5,500 compounds screened, about 2,000 (36%) were called active. About 18% were inconclusive and are not listed. No stated cut-off is given here; in the data, active means normalized growth mostly below about 0.91 (no sharp cut-off); inconclusive means no clear call, values can overlap the other calls; inactive means mostly above about 0.92. The list shows a part of the results.
Test: chemical genetic growth profiling, strain panel (AID 1159580);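 further: tested at 20 µM; growth read once vehicle control cultures reached saturation at 30 °C; 1 = growth at the plate median or of vehicle wells; lower values mean less growth of the strain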
Conditions: S. cerevisiae deletion strains, growth OD
[1] = locus YHR030C, strain SLT2, hits give low values
[2] = locus YHR079C, strain IRE1, hits give low values
[3] = locus YJL095W, strain BCK1, hits give low values
[4] = locus YJR066W, strain TOR1, hits give low values
[5] = locus YLR113W, strain HOG1, hits give low values
[6] = locus YNL183C, strain NPR1, hits give low values
[7] = locus YOR231W, strain MKK1, hits give low values
[8] = locus YPL256C, strain CLN2, hits give low values

Measured: normalized growth

COc1cc(O)cc(O)c1C(C)=O
inactive: [1] 0.969 | [2] 0.981 | [3] 0.984 | [4] 0.916 | [5] 0.971 | [6] 0.907 | [7] 0.985 | [8] 0.97

COc1cc(O)c(C(C)=O)c(O)c1
inactive: [1] 1.05 | [2] 1.03 | [3] 0.989 | [4] 0.979 | [5] 0.935 | [6] 0.925 | [7] 1.04 | [8] 0.992

Reference: PubChem BioAssay AID1159580 (chemical genetic matrix, 2015)
